About 7,900 targets were measured; listed, in parts, are those with a hit and a random draw of the rest. About 0.6% of all pairs of compound and target were hits.
What was measured:
Assay in all cases: log2 fold change, soluble protein after heating vs DMSO (PISA); higher = thermal stabilisation; K562 cells, 10 uM, 30 min; active = over 0.2 and 3.5 SD of the protein, either way, in both replicates (recomputed)
[1] = compound: CC[C@@H]1C(=O)N(C)c2cnc(Nc3ccc(C(=O)NC4CCN(C)CC4)cc3OC)nc2N1C1CCCC1
How it was run: (§1)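 Values are thermal stability changes relative to control samples and are taken from duplicates. They are stated as log2 fold changes. Before quantification by TMTpro 16plex LC-MS/MS with equalised channel sums, K562 cells at 2×10^6 cells/mL were treated with 10 μM compound for 30 min, heated in aliquots for 3 min across 48°C-58°C, pooled, extracted in PBS with 0.5% NP-40 at 4°C, and centrifuged at 21,000xg for 90 min to give the soluble supernatant.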

volasertib = compound: CC[C@@H]1C(=O)N(C)c2cnc(Nc3ccc(C(=O)N[C@H]4CC[C@H](N5CCN(CC6CC6)CC5)CC4)cc3OC)nc2N1C(C)C [volasertib]
How it was run: as §1

[2] = compound: CC[C@H](C)N1C=C(C2=C(C=C(C=C21)C3=CN=C(C=C3)N4CCNCC4)C(=O)NCC5=C(C=C(NC5=O)C)C)C
How it was run: as §1

epoxomicin = compound: CC[C@H](C)[C@@H](C(=O)N[C@@H]([C@@H](C)O)C(=O)N[C@@H](CC(C)C)C(=O)[C@]1(CO1)C)NC(=O)[C@H]([C@@H](C)CC)N(C)C(=O)C [epoxomicin]
How it was run: as §1

[3] = compound: CCn1c(C(=O)N(C2CC2)C2CC2)cc2c3c(ncn3C)c(Nc3cc(C)n(C)n3)nc21
How it was run: as §1

[4] = compound: CCn1cc(-c2ccnc3[nH]c(-c4cccc(CN(C)C)c4)cc23)c(-c2ccc(NC(=O)N(C)C)cc2)n1
How it was run: as §1

[5] = compound: CN(C)CC(=O)Nc1ccc2[nH]c(=O)c3ccccc3c2c1
How it was run: as §1

rosiglitazone = compound: CN(CCOC1=CC=C(C=C1)C[C@H]2C(=O)NC(=O)S2)C3=CC=CC=N3 (racemic) [rosiglitazone]
How it was run: as §1

[6] = compound: CN1C2=C(C3=C1C(=O)N(N=C3)CC4=CC(=CC=C4)N)SC(=C2)S(=O)C
How it was run: as §1

[7] = compound: CN1CCC(CNc2ccc3ncc(-c4cccc(OC(F)(F)F)c4)n3n2)CC1
How it was run: as §1

saracatinib = compound: CN1CCN(CCOc2cc(OC3CCOCC3)c3c(Nc4c(Cl)ccc5c4OCO5)ncnc3c2)CC1 [saracatinib]
How it was run: as §1

sotrastaurin = compound: CN1CCN(c2nc(C3=C(c4c[nH]c5ccccc45)C(=O)NC3=O)c3ccccc3n2)CC1 [sotrastaurin]
How it was run: as §1

alvocidib = compound: CN1CC[C@H](c2c(O)cc(O)c3c(=O)cc(-c4ccccc4Cl)oc23)[C@H](O)C1 [alvocidib]
How it was run: as §1

Tubastatin A = compound: CN1CCc2c(c3ccccc3n2Cc2ccc(C(=O)NO)cc2)C1 [Tubastatin A]
How it was run: as §1

[8] = compound: CNC(=O)C1=CC=CC=C1NC2=NC(=NC=C2Cl)NC3=C(C=C(C=C3)N4CCOCC4)OC
How it was run: as §1

defactinib = compound: CNC(=O)c1ccc(Nc2ncc(C(F)(F)F)c(NCc3nccnc3N(C)S(C)(=O)=O)n2)cc1 [defactinib]
How it was run: as §1

rucaparib = compound: CNCc1ccc(-c2[nH]c3cc(F)cc4c3c2CCNC4=O)cc1 [rucaparib]
How it was run: as §1

[9] = compound: CNc1nc(-c2ccc3c(N)n[nH]c3c2)cc(N2C[C@@H](C(=O)NC3CCCCC3)CC[C@H]2C)n1
How it was run: as §1

encorafenib = compound: COC(=O)N[C@@H](C)CNc1nccc(-c2cn(C(C)C)nc2-c2cc(Cl)cc(NS(C)(=O)=O)c2F)n1 [encorafenib]
How it was run: as §1

[10] = compound: COC(=O)[C@H](CCSC)NC(=O)C1=C(C=C(C=C1)NC[C@H](CS)N)C2=CC=CC=C2
How it was run: as §1

Measured: log2 fold change

EGLN1 (UniProt Q9GZT9)
Chain of UniProt Q9GZT9 (Q9GZT9 whole entry, looked up): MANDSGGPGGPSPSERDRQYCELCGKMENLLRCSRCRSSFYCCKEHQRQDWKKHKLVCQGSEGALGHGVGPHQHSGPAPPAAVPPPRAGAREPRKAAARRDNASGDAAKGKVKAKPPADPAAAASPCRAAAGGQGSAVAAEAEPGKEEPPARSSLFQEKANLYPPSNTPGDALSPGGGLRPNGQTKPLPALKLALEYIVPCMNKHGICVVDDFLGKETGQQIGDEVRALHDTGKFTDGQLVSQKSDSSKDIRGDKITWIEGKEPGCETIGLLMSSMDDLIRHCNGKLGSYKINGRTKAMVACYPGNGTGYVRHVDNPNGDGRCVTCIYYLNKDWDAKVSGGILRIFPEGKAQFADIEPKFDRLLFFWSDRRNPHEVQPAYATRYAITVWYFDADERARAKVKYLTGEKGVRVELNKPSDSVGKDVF
active: Tubastatin A -0.296
inactive: [1] 0.117 | volasertib -0.001 | [2] 0.048 | epoxomicin 0.078 | [3] -0.011 | [4] -0.004 | [5] 0.007 | rosiglitazone 0.035 | [6] -0.006 | [7] -0.052 | saracatinib -0.01 | sotrastaurin -0.074 | alvocidib -0.003 | [8] 0.065 | defactinib -0.027 | rucaparib 0.114 | [9] 0.03 | encorafenib 0.001 | [10] 0.002

FAM114A2 (UniProt Q9NRY5)
Chain of UniProt Q9NRY5 (Q9NRY5 whole entry, looked up): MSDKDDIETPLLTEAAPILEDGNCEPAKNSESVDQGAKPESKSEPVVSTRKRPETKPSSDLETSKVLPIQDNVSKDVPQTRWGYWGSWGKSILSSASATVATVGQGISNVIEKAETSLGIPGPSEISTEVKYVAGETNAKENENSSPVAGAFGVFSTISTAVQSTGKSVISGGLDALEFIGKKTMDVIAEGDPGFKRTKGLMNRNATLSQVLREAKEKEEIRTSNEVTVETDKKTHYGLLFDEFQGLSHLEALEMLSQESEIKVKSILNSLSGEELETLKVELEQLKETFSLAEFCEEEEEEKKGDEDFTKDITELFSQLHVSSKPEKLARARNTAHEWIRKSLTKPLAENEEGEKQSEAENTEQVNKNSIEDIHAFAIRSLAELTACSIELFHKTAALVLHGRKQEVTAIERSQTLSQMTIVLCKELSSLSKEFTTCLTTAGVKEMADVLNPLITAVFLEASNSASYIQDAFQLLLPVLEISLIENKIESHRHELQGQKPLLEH
inactive: [1] -0.094 | volasertib -0.136 | [2] 0.046 | epoxomicin 0.052 | [3] -0.001 | [4] -0.059 | [5] 0.02 | rosiglitazone 0.049 | [6] -0.013 | saracatinib 0.005 | sotrastaurin -0.048 | alvocidib -0.078 | Tubastatin A -0.019 | [8] -0.001 | defactinib -0.04 | rucaparib -0.022 | [9] -0.054 | encorafenib 0.008 | [10] 0.025
active: [7] -0.29

DFFB (UniProt O76075)
inactive: [1] 0.049 | volasertib 0.036 | [2] 0.104 | epoxomicin 0.039 | [3] -0.057 | [4] 0.028 | [5] -0.036 | rosiglitazone 0 | [6] -0.074 | [7] -0.01 | saracatinib 0.017 | sotrastaurin 0.052 | alvocidib -0.038 | Tubastatin A 0.07 | [8] 0.009 | defactinib 0.024 | rucaparib 0.049 | [9] -0.016 | encorafenib -0.019 | [10] 0.033

CTSB (UniProt P07858)
inactive: [2] -0.009 | epoxomicin -0.011 | [3] 0.017 | [4] -0.047 | [5] 0.021 | rosiglitazone -0.007 | [6] -0.07 | saracatinib 0.05 | sotrastaurin 0.064 | alvocidib 0 | Tubastatin A 0.002 | [8] 0.052 | defactinib -0.014 | rucaparib -0.073 | [9] -0.009 | encorafenib 0.013 | [10] -0.008
active: [1] -1.16 | volasertib -1.72 | [7] -0.936

ERCC6 (UniProt Q03468)
inactive: [1] 0.072 | volasertib -0.135 | [2] -0.06 | epoxomicin 0.015 | [3] 0.074 | [4] -0.091 | [5] 0.004 | rosiglitazone -0.221 | [6] -0.009 | [7] 0.08 | saracatinib -0.006 | sotrastaurin 0.169 | alvocidib -0.04 | Tubastatin A -0.093 | [8] 0.126 | defactinib 0.016 | rucaparib 0 | [9] -0.085 | encorafenib -0.088 | [10] 0.055

FAM160B1 (UniProt Q5W0V3)
inactive: [1] -0.007 | volasertib -0.043 | [2] 0.07 | epoxomicin 0 | [3] 0.027 | [4] -0.057 | [5] -0.052 | rosiglitazone 0.009 | [6] -0.056 | [7] -0.254 | saracatinib -0.003 | sotrastaurin -0.071 | alvocidib -0.138 | Tubastatin A 0 | [8] -0.011 | defactinib -0.01 | rucaparib -0.036 | [9] -0.007 | encorafenib -0.015 | [10] 0.072

CTU1 (UniProt Q7Z7A3)
Chain of UniProt Q7Z7A3 (Q7Z7A3 whole entry, looked up): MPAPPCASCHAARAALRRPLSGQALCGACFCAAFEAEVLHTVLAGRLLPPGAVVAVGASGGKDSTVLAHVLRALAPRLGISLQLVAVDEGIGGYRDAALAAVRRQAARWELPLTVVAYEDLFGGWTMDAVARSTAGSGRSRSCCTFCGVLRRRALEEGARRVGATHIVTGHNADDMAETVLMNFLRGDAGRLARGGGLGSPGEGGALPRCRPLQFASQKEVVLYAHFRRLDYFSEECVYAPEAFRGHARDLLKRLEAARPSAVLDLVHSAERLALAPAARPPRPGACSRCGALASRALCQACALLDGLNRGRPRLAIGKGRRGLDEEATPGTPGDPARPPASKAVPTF
active: [7] -0.233
inactive: [1] -0.052 | volasertib -0.117 | [2] 0.026 | epoxomicin 0.045 | [3] -0.017 | [4] -0.057 | [5] 0.065 | rosiglitazone 0.055 | [6] -0.098 | saracatinib 0.01 | sotrastaurin -0.038 | alvocidib -0.19 | Tubastatin A -0.029 | [8] -0.045 | defactinib -0.036 | rucaparib -0.003 | [9] 0.09 | encorafenib 0.02 | [10] -0.031

DNM2 (UniProt P50570)
Chain of UniProt P50570 (P50570 whole entry, looked up): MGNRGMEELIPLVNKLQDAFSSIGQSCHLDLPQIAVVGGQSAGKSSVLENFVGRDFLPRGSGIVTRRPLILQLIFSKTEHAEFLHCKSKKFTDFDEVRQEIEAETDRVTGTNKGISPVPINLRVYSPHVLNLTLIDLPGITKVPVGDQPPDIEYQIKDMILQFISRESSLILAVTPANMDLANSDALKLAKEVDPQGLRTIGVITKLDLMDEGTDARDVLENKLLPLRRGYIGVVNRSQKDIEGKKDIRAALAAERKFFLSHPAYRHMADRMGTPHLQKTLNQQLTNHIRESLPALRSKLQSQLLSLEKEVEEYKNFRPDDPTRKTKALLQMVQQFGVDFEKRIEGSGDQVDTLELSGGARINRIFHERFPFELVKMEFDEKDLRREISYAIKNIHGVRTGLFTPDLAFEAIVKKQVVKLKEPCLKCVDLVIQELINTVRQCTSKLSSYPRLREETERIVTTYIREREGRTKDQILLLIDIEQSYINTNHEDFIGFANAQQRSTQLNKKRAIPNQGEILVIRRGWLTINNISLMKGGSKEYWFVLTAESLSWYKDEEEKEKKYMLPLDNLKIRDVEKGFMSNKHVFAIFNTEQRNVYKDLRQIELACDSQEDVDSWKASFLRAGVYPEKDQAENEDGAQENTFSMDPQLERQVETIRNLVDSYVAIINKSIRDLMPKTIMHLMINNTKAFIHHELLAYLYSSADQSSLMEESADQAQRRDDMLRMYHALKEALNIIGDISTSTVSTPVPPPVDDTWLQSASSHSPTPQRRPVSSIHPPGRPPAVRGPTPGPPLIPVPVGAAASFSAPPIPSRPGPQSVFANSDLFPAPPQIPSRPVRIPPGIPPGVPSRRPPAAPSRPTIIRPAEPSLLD
active: [7] -0.349
inactive: [1] -0.013 | volasertib -0.015 | [2] 0.043 | epoxomicin 0.029 | [3] -0.002 | [4] -0.091 | [5] 0.037 | rosiglitazone 0.05 | [6] -0.044 | saracatinib -0.028 | sotrastaurin 0.043 | alvocidib -0.074 | Tubastatin A 0 | [8] -0.027 | defactinib -0.02 | rucaparib 0.035 | [9] 0.029 | encorafenib 0.009 | [10] -0.03

DHPS (UniProt P49366)
Chain of UniProt P49366 (P49366 whole entry, looked up): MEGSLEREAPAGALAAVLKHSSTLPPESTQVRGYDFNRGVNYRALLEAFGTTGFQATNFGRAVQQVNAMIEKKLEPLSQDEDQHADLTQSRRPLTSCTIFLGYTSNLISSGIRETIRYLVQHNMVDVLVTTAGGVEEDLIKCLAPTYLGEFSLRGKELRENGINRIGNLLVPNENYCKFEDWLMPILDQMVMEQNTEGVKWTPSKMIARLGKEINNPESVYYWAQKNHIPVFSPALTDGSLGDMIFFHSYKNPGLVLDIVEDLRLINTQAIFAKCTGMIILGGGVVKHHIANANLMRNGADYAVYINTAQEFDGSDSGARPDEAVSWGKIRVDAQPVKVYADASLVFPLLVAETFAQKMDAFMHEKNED
inactive: [1] 0.045 | volasertib 0.028 | [2] 0.001 | epoxomicin 0.046 | [3] -0.002 | [4] 0.014 | [5] -0.012 | rosiglitazone -0.01 | [6] -0.017 | [7] -0.049 | saracatinib 0.087 | sotrastaurin 0.043 | alvocidib -0.013 | Tubastatin A 0.005 | [8] -0.026 | defactinib -0.027 | rucaparib -0.018 | [9] -0.053 | encorafenib -0.012 | [10] -0.011

DTYMK (UniProt P23919)
Chain of UniProt P23919 (P23919 whole entry, looked up): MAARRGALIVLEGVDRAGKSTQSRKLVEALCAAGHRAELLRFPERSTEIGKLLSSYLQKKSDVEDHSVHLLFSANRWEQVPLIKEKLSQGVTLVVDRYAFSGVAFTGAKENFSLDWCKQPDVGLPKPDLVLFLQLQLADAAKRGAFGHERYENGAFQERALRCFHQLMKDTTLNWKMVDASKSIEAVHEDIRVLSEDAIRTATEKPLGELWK
active: [4] -0.245
inactive: [1] 0.044 | volasertib 0.171 | [2] -0.03 | epoxomicin 0.039 | [3] -0.053 | [5] 0.01 | rosiglitazone 0.056 | [6] -0.04 | [7] -0.037 | saracatinib -0.02 | sotrastaurin 0.06 | alvocidib 0 | Tubastatin A -0.022 | [8] -0.062 | defactinib 0.004 | rucaparib -0.044 | [9] 0.003 | encorafenib 0.005 | [10] 0.013

DHCR7 (UniProt Q9UBM7)
Chain of UniProt Q9UBM7 (Q9UBM7 whole entry, looked up): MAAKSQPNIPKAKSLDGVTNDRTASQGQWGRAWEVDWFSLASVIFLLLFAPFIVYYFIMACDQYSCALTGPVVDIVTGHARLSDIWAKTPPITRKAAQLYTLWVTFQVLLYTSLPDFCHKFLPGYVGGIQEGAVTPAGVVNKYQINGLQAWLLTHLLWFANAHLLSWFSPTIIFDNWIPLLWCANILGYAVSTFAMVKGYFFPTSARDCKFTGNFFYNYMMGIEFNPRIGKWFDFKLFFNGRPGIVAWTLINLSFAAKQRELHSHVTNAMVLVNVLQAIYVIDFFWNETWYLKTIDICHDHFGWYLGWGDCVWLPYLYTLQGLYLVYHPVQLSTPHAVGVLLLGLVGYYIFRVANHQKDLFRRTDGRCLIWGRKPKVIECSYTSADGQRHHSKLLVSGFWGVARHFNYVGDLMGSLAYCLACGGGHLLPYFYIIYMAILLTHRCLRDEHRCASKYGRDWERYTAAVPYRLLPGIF
active: volasertib 1.68 | [4] 0.522
inactive: [1] 0.409 | [2] 0.054 | epoxomicin 0.154 | [3] -0.044 | [5] 0.085 | rosiglitazone 0.032 | [6] -0.055 | [7] 0.203 | saracatinib 0.412 | sotrastaurin -0.033 | alvocidib -0.042 | Tubastatin A 0.087 | [8] -0.181 | defactinib -0.01 | rucaparib 0.143 | [9] 0.087 | encorafenib 0.084 | [10] -0.048

DDX39A (UniProt O00148)
Chain of UniProt O00148 (O00148 whole entry, looked up): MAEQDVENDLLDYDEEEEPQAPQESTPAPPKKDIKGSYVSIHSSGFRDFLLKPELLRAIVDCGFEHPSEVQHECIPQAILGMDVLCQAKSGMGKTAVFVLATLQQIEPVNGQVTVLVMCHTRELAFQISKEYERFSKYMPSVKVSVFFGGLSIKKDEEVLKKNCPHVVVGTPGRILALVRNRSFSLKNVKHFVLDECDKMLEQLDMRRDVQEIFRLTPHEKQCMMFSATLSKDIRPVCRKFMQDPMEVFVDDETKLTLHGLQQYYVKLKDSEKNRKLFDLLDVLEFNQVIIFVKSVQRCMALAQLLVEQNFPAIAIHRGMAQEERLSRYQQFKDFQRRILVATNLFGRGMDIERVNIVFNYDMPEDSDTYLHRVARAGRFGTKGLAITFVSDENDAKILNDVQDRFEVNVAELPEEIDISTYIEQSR
inactive: [1] 0.037 | volasertib -0.104 | [2] 0.034 | epoxomicin -0.096 | [3] -0.037 | [4] -0.123 | [5] -0.002 | rosiglitazone 0.018 | [6] 0.038 | [7] -0.016 | saracatinib 0.018 | sotrastaurin -0.149 | alvocidib -0.061 | Tubastatin A 0.007 | [8] -0.143 | defactinib -0.213 | rucaparib 0.111 | [9] -0.041 | encorafenib -0.016 | [10] -0.032

DNAH11 (UniProt Q96DT5)
inactive: [1] 0.234 | volasertib 0.426 | [2] -0.029 | epoxomicin -0.157 | [3] 0.063 | [4] 0.176 | [5] -0.111 | rosiglitazone -0.047 | [6] 0.298 | [7] -0.424 | saracatinib 0.301 | sotrastaurin 0.317 | alvocidib 0.517 | Tubastatin A -0.083 | [8] -0.043 | defactinib -0.11 | rucaparib 0.162 | [9] 0.061 | encorafenib 0.152 | [10] 0.049

DCUN1D1 (UniProt Q96GG9)
Chain of UniProt Q96GG9 (Q96GG9 whole entry, looked up): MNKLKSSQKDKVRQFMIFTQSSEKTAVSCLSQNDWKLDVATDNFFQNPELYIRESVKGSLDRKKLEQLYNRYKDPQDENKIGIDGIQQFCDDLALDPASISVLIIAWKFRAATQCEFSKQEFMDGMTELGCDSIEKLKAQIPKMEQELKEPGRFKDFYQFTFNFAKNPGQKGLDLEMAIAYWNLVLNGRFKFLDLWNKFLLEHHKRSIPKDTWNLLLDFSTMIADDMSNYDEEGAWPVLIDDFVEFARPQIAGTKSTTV
active: volasertib -0.276
inactive: [1] -0.1 | [2] 0.018 | epoxomicin 0.048 | [3] -0.006 | [4] -0.061 | [5] 0.03 | rosiglitazone 0.013 | [6] -0.056 | [7] -0.178 | saracatinib 0.032 | sotrastaurin -0.001 | alvocidib -0.067 | Tubastatin A -0.009 | [8] 0.007 | defactinib -0.033 | rucaparib -0.026 | [9] -0.02 | encorafenib 0.014 | [10] -0.011

DNAJC1 (UniProt Q96KC8)
Chain of UniProt Q96KC8 (Q96KC8 whole entry, looked up): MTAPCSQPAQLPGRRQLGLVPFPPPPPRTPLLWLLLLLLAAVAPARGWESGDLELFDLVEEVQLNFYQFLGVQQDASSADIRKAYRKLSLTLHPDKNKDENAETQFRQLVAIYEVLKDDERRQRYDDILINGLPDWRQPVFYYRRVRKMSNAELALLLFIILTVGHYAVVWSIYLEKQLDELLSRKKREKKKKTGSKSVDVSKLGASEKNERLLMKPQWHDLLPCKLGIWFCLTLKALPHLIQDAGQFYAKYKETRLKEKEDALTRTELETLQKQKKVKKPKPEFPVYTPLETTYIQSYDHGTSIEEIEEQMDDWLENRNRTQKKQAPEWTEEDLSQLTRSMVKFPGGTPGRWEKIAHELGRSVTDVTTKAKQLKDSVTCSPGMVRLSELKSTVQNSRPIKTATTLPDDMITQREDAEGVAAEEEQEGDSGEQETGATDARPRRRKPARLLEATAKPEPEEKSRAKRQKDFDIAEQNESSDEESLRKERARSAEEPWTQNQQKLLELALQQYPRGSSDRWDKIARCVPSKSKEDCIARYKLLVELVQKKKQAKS
inactive: [1] -0.097 | volasertib -0.185 | [2] 0.024 | epoxomicin 0.037 | [3] 0.008 | [4] 0.014 | [5] 0.002 | rosiglitazone 0.014 | [6] -0.01 | [7] -0.144 | saracatinib -0.02 | sotrastaurin -0.028 | alvocidib -0.012 | Tubastatin A 0.018 | [8] 0.046 | defactinib 0.004 | rucaparib 0.03 | [9] -0.011 | encorafenib 0.003 | [10] 0.005

DCAF16 (UniProt Q9NXF7)
Chain of UniProt Q9NXF7 (Q9NXF7 whole entry, looked up): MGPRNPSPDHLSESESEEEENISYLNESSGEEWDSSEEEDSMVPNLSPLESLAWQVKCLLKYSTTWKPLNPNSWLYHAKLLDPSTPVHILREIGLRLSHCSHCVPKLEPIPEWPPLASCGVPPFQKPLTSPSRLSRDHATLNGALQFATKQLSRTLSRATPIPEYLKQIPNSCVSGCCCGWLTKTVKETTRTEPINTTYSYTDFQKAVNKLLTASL
inactive: [1] -0.164 | [2] 0.06 | epoxomicin 0.032 | [3] -0.026 | [4] -0.205 | [5] 0.073 | rosiglitazone 0.055 | [6] -0.052 | [7] 0.03 | saracatinib -0.052 | sotrastaurin -0.036 | alvocidib -0.082 | Tubastatin A -0.006 | [8] 0.084 | defactinib -0.054 | rucaparib 0.033 | [9] -0.05 | encorafenib 0.004 | [10] -0.041
active: volasertib -0.532
